# About 21,000 targets were measured; listed, in parts, are those with the largest changes and a random draw of the rest.
# Molecular target: PKN2_Q16513_118_LQELNAHIVVSDPEDITDCPR (UniProt Q16513)
# Assay: probe-labelled cysteine peptide fold change vs DMSO (competition) (log2 fold change); higher = less target engagement (more negative = stronger competition)
# Conditions: THP-1, incubation time: 4 h
# 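Note: competitive profiling in live THP-1 cells: cysteine peptides tagged with an iodoacetamide desthiobiotin (IA-DTB) probe, intensity after compound treatment relative to DMSO-treated cells.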
# UniProt Q16513, sequence (Q16513 whole entry, looked up): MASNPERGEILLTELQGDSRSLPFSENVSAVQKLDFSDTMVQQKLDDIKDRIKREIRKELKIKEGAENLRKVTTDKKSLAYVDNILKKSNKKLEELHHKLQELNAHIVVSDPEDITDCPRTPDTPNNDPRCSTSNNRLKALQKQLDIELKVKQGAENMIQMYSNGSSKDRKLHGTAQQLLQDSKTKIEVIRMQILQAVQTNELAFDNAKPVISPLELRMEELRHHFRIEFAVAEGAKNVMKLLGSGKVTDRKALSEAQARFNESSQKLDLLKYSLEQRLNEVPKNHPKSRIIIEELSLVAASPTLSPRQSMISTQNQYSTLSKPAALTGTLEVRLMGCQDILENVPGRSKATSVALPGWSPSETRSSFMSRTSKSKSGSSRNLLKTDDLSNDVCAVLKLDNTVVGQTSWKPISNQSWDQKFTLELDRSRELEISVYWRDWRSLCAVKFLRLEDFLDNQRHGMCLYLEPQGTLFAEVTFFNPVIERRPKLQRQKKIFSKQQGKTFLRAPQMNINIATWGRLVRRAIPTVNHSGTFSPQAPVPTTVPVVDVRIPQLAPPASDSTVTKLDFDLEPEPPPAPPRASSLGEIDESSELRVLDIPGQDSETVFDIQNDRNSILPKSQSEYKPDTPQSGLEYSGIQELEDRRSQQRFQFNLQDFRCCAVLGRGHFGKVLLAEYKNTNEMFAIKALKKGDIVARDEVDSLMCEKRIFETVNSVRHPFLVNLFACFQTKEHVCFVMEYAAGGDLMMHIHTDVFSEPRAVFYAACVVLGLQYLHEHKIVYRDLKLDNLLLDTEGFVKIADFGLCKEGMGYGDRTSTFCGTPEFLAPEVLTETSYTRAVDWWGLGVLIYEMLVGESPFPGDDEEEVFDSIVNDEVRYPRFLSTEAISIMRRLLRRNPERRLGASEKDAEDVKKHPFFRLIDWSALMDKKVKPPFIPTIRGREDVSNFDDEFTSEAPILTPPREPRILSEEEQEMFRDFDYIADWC
smiles,measurement,setting,value
Cc1cc(C(=O)N2CCCN(C(=O)CCl)CC2)ccc1-c1ccccc1 [compound 10],probe-labelled cysteine peptide fold change,10 µM,-0.00661
same,probe-labelled cysteine peptide fold change,50 µM,0.269

# From the supplement of paper PMC12067093, “Discovery and optimisation of a covalent ligand for TRIM25 and its application to targeted protein ubiquitination” (Chemical Science, 2025)
